Laboratory results published in PubChem BioAssay (NCATS).
Records with an inconclusive call do not appear. The source made the active and inactive calls. Unless noted, the call rests on the fitted dose curve; in most records, active means well fitted curve in the direction sought with a large enough effect; inconclusive means small, poorly fitted or top-dose-only effect, or another doubt; inactive means no such curve, though single readings can be large; an effect the other way counts as inactive or inconclusive.

Tests used:
[1] = molecular target: Aldehyde dehydrogenase, mitochondrial (Homo sapiens) (UniProt P05091); test: qHTS for Inhibitors of the Aldehyde Dehydrogenase Family (ALDH2) Confirmatory screens (AID 2061303; active means well fitted inhibition curve with a large enough effect; title and protocol of this record describe different tests; further: nearly all actives have a fitted effect of over 45% in size; further: potency means the concentration at half of the fitted maximal effect)
[2] = qHTS for Inhibitors of the Aldehyde Dehydrogenase Family (ALDH1A2, ALDH1A3, ALDH2, ALDH3A1) (AID 2061307); further: nearly all actives have a fitted effect of over 50% in size; on Potency: test system not described further here; potency means the concentration at half of the fitted maximal effect
[3] = molecular target: Aldehyde dehydrogenase, mitochondrial (Homo sapiens) (UniProt P05091); test: qHTS for Inhibitors of the Aldehyde Dehydrogenase Family (ALDH2) Primary screen (AID 2061308); further: nearly all actives have a fitted effect of over 55% in size; further: potency means the concentration at half of the fitted maximal effect
[4] = molecular target: Retinaldehyde dehydrogenase 3 (Homo sapiens) (UniProt P47895); test: qHTS for Inhibitors of the Aldehyde Dehydrogenase Family (ALDH1A3) Confirmatory screens (AID 2061311); further: nearly all actives have a fitted effect of over 60% in size; further: potency means the concentration at half of the fitted maximal effect
[5] = molecular target: Retinal dehydrogenase 2 (Homo sapiens) (UniProt O94788); test: qHTS for Inhibitors of the Aldehyde Dehydrogenase Family (ALDH1A2) Confirmation screens (AID 2061314); further: nearly all actives have a fitted effect of over 65% in size; further: potency means the concentration at half of the fitted maximal effect
[6] = molecular target: Retinaldehyde dehydrogenase 3 (Homo sapiens) (UniProt P47895); test: qHTS for Inhibitors of the Aldehyde Dehydrogenase Family (ALDH1A3) Primary screen (AID 2061315)
[7] = molecular target: Aldehyde dehydrogenase 1A1 (Homo sapiens) (UniProt P00352); test: qHTS for Inhibitors of the Aldehyde Dehydrogenase Family (ALDH1A1) Confirmatory screens (AID 2061316); further: nearly all actives have a fitted effect of over 65% in size; further: potency means the concentration at half of the fitted maximal effect

Measured: Potency

S=C(NCCCc1cnc[nH]1)NCCCN(Cc1ccc(Cl)c(Cl)c1)c1ccccn1
inactive: [1] | [2] | [3] | [4] | [5] | [6] | [7]

N#Cc1ccc(-c2ccc(C3Nc4ccccc4C(=O)N3O)o2)cc1 (stereo not drawn)
inactive: [6]
active: [1] 1.26 µM | [2] 3.18 µM | [3] 1.26 µM | [4] 5.04 µM | [5] 3.18 µM | [7] 3.57 µM

CCCCN(CCCNC(=S)NCCCc1cnc[nH]1)c1ccc(Br)cn1
active: [1] 22.4 µM | [2] 12.6 µM | [4] 14.1 µM | [5] 8.96 µM
inactive: [3] | [6] | [7]

Cc1ccc(C[C@@H](NS(=O)(=O)c2ccc(C(=O)O)cc2)C(=O)O)cc1
inactive: [1] | [2] | [3] | [4] | [5] | [6] | [7]

COc1ccc(C2=Nn3c(nnc3-c3cc(OC)cc(OC)c3)SC2)cc1
inactive: [1] | [2] | [3] | [4] | [5] | [6] | [7]

C=CCNc1oc(-c2cccs2)nc1C#N
inactive: [1] | [2] | [3] | [4] | [5] | [6] | [7]

CC(=O)Nc1ccc(S(=O)(=O)N2CCN(S(=O)(=O)c3ccc4c(c3)OCCO4)CC2)cc1
inactive: [1] | [2] | [3] | [4] | [5] | [6] | [7]

Cn1ncc(-c2nnc(-c3ccccc3)n2CCCn2ccnc2)c1N
inactive: [1] | [2] | [3] | [4] | [5] | [6] | [7]

CC(C)(C)OC(=O)N1CCN(c2ccc(NCc3cnc(-c4ccc(C#N)cc4)o3)cc2)CC1
inactive: [4] | [5] | [6] | [7]
active: [1] 0.4 µM | [2] 0.252 µM | [3] 0.316 µM
